Results from PubChem BioAssay (NCI).
About 83,000 compounds went through this panel and 20% of them were active in at least one assay; those are over-represented in the sample as a whole.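 96-well plates, one dose, 48 hours. Percent growth reported; active if below 10.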 Values without a mark were called inactive. Calls of active or inactive are those of the source.

What was measured:
Assay in all cases: NCI-60 one-dose screen, 48 h (100 = growth as untreated, 0 = no growth, -100 = all killed)
Conditions in all cases: 10 µM unless noted
HCT-15 colon = system: HCT-15 colon
HT29 colon = system: HT29 colon
SNB-75 CNS = system: SNB-75 CNS
SNB-19 CNS = system: SNB-19 CNS
U251 CNS = system: U251 CNS
PC-3 prostate = system: PC-3 prostate
UACC-62 melanoma = system: UACC-62 melanoma
LOX IMVI melanoma = system: LOX IMVI melanoma
SK-MEL-28 melanoma = system: SK-MEL-28 melanoma
SK-MEL-2 melanoma = system: SK-MEL-2 melanoma
EKVX NSCLC = system: EKVX NSCLC
SN12C renal = system: SN12C renal
UO-31 renal = system: UO-31 renal
TK-10 renal = system: TK-10 renal
ACHN renal = system: ACHN renal
CAKI-1 renal = system: CAKI-1 renal
A498 renal = system: A498 renal
CCRF-CEM leukemia = system: CCRF-CEM leukemia
MOLT-4 leukemia = system: MOLT-4 leukemia

Row | SMILES | growth (HCT-15 colon) | growth (HT29 colon) | growth (SNB-75 CNS) | growth (SNB-19 CNS) | growth (U251 CNS) | growth (PC-3 prostate) | growth (UACC-62 melanoma) | growth (LOX IMVI melanoma) | growth (SK-MEL-28 melanoma) | growth (SK-MEL-2 melanoma) | growth (EKVX NSCLC) | growth (SN12C renal) | growth (UO-31 renal) | growth (TK-10 renal) | growth (ACHN renal) | growth (CAKI-1 renal) | growth (A498 renal) | growth (CCRF-CEM leukemia) | growth (MOLT-4 leukemia)
1 | CCOc1cc2ncc(C#N)c(Nc3ccc(OCc4cccc(F)c4)c(Cl)c3)c2cc1NC(=O)CCCCC1CCSS1 (stereo not given) | 97% | 86.8% | 97.8% | 105% | 82.5% | 83.9% | 89% | 79.5% | 101% | 94.3% | 78.5% | 88.6% | 55.8% | 92.2% | 91.3% | 72% | 70.1% | 78.9% | 78.5%
2 | O=C1OC(c2ccccc2)C(O)=C1c1ccccc1 (stereo not given) | 108% | 111% | 102% | 105% | 100% | 99.1% | 104% | 113% | 120% | 117% | 104% | 98.9% | 79.7% | 110% | 103% | 95% | 100% | 89.7% | 90.1%
3 | Nc1ccc(S(=O)(=O)O)c2ccc(N=Nc3ccc(N=Nc4ccc(S(=O)(=O)O)cc4)c4ccccc34)c(O)c12 | 115% | 103% | 76.5% | 95.9% | 111% | 91.6% | 91.3% | 98.1% | 109% | 110% | 124% | 98.1% | 55.8% | 98.7% | 101% | 95.3% | 98.8% | 106% | 80.2%
4 | COc1cc2c(cc1-c1c(C)noc1C)ncc1nc(-c3ccccn3)n([C@H](C)COC(F)F)c12 | 23.2% | 24.2% | 34% | 60.2% | 48.8% | 34% | 23.9% | 20.9% | 67.3% | 76.3% | 59% | 62.8% | 18.8% | 33% | 40.1% | 34.2% | -12.2% (active) | 41% | 44.4%
5 | COc1cc(C(=O)Oc2ccccc2OC(=O)c2cc(OC)c(OC)c(OC)c2)cc(OC)c1OC | 99.4% | 110% | 95.3% | 97% | 104% | 88.8% | 103% | 94.9% | 120% | 115% | 95.7% | 98.4% | 84.5% | 98.4% | 93.9% | 91.6% | 108% | 97.2% | 114%
6 | COc1cc2c(cc1-c1c(C)noc1C)ncc1nc(C3CCOCC3)n([C@@H](C)COC(F)F)c12 | 24.5% | 18.8% | 28.7% | 56.6% | 53.3% | 39.2% | 20.7% | 24.2% | 53.5% | 76.4% | 55.8% | 66.5% | -38.3% (active) | 26.6% | 36.9% | -11.1% (active) | -6.79% (active) | 55.6% | 48%
7 | COc1ccc(/C=C/C(=O)c2cc(O)ccc2O)cc1 | 87.7% | 102% | 84.1% | 96.6% | 84.8% | 88.4% | 102% | 103% | 109% | 101% | 93% | 93.7% | 73.1% | 95.3% | 84.9% | 67.7% | 109% | 41.1% | 79.2%
8 | O=C(O)c1c(=O)cccc2ssc12 | 4.16% (active) | -48.6% (active) | 26.9% | -74.4% (active) | -91.9% (active) | -19.3% (active) | 14.3% | 1.04% (active) | 10.8% | 11.6% | 11% | 14.3% | 21.7% | 4.78% (active) | 3.95% (active) | 68.5% | -76.8% (active) | 4.61% (active) | -23.3% (active)
9 | CCN=C1C=CC(=C(c2ccc(N)cc2)c2ccc(N(CC)CC)c(C)c2)C=C1 | 7.26% (active) | 5.82% (active) | -28.4% (active) | 11.5% | -19% (active) | -5.29% (active) | -36.6% (active) | -56.2% (active) | -19.1% (active) | -15.3% (active) | 10.6% | -14% (active) | 3.22% (active) | 15.4% | -2.24% (active) | 14.1% | -26.5% (active) | -19.5% (active) | -4.13% (active)
10 | CC[C@@H](C(=O)[C@@H](C)[C@@H](O)[C@H](C)[C@@H]1O[C@@H]([C@@H](CC)C(=O)O)CC[C@@H]1C)[C@H]1OC2(C=C[C@@H](O)[C@]3(CC[C@@](C)([C@H]4CC[C@](O)(CC)[C@H](C)O4)O3)O2)[C@H](C)C[C@@H]1C (stereo not given in full) | 19.8% | 13.5% | -28.8% (active) | -33.7% (active) | 0.353% (active) | 31.2% | -96.2% (active) | 8.3% (active) | -89.8% (active) | -55.1% (active) | 34.3% | 16.1% | 20.4% | 29.7% | 33.4% | 18.2% | -79.2% (active) | 0.899% (active) | -8.95% (active)
11 | CCCCN(CCCC)CCCn1c(-c2ccccc2)ccc1-c1ccccc1 | 55.3% | 33.1% | 83.4% | 83.4% | 58.3% | 48% | 82.4% | 68.7% | 88.8% | 93.5% | 49.6% | 70.7% | 56.9% | 83.1% | 62.9% | 59.8% | 59.3% | 44.3% | 55%
12 | Oc1cccc2ccc(N/N=C/c3cc(CN4CCOCC4)c(O)c4ncccc34)nc12 | 26.2% | 17.6% | 35.9% | 23.9% | 5.22% (active) | 28.5% | 2.18% (active) | -71.1% (active) | 24% | 25% | 23.4% | 20.2% | -4.14% (active) | 23% | -29.3% (active) | 11.5% | 21.3% | 16.6% | 9.34% (active)
13 | OC(c1cc2cc(Cl)c(Cl)cc2c2cc(C(F)(F)F)ccc12)C1CCCCN1 (stereo not given) | -60.7% (active) | -73.6% (active) | -64% (active) | -64.1% (active) | -92.3% (active) | -84.8% (active) | -38.4% (active) | -88.2% (active) | -79.1% (active) | -54.2% (active) | -24.8% (active) | -73.2% (active) | -74.2% (active) | -75.2% (active) | -82.5% (active) | -46.4% (active) | 48.1% | -45% (active) | -60.3% (active)
14 | O=C1Nc2c(ccc(Cl)c2Cl)/C1=C\c1ccc(C(F)(F)F)cc1 | 81.9% | 74.4% | 73.4% | 81.6% | 74.2% | 62.5% | 61.9% | 67% | 97.4% | 91.4% | 55.2% | 79.7% | 57.9% | 96.4% | 86.5% | 65.9% | 102% | 6.78% (active) | 44.3%
15 | O=C1Nc2c(ccc(Cl)c2Cl)/C1=C\c1cc(C(F)(F)F)cc(C(F)(F)F)c1 | -80.8% (active) | -26.5% (active) | 13.7% | 21.7% | -54.2% (active) | 0.08% (active) | -3.92% (active) | -90.1% (active) | -21% (active) | 38.4% | 26.9% | 14.2% | 16.6% | 26% | 8.13% (active) | 8.62% (active) | -23.7% (active) | 30.8% | -14.2% (active)
